Measured values from PubChem BioAssay.
Records with an inconclusive call do not appear. The source made the active and inactive calls.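 How the source made its calls, unless noted: active means normalized viability below 100% at a tested concentration; inactive means the rest.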

Key:
[1] = viability loss in pontine glioma line – cell-based, SU-DIPG-XIII, MIPE4.0, CellTiter-Glo, qHTS, dose response (AID 1347061; cut-off not given, nearly all actives have AC50 up to about 37 µM;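 further: cells exposed to compound for 48 hours before readout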); settings: CellTiter-Glo ATP luminescence
[2] = viability loss in pontine glioma line – cell-based, JHH-DIPG-1, MIPE4.0, CellTiter-Glo, qHTS, dose response (AID 1347062; cut-off not given, nearly all actives have AC50 up to about 27 µM;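 on AC50: cells exposed to compound for two days before readout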); settings: JHH-DIPG-1 viability, CellTiter-Glo ATP luminescence
[3] = viability loss in pontine glioma line – cell-based, SU-DIPG-IV, MIPE4.0, CellTiter-Glo, qHTS, dose response (AID 1347063; cut-off not given, nearly all actives have AC50 up to about 30 µM;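 further: compound exposure lasted 48 hours before the viability readout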); settings: CellTiter-Glo ATP luminescence
[4] = viability loss in pontine glioma line – cell-based, SU-DIPG-XIII, MIPE5.0, CellTiter-Glo, qHTS, dose response (AID 1347064; cut-off not given, nearly all actives have AC50 up to about 23 µM;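 on AC50: cells exposed to compound for 48 hours before the viability read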); settings: CellTiter-Glo ATP luminescence
[5] = viability loss in pontine glioma line – cell-based, SU-DIPG-XXV, MIPE5.0, CellTiter-Glo, qHTS, dose response (AID 1347065; cut-off not given, nearly all actives have AC50 up to about 26 µM;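 further: cells exposed to compound for 48 hours before ATP readout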); settings: CellTiter-Glo ATP luminescence
[6] = growth inhibition of DIPG cells – cell-based, MIPE4.0 library, CellTiter-Glo luminescence, qHTS (AID 1347066; cut-off not given, nearly all actives have AC50 up to about 30 µM;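 further: cells exposed to compound for 48 hours before readout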); settings: SU-DIPG-VI viability, CellTiter-Glo ATP luminescence
[7] = JHH-DIPG-1 glioma cell viability, MIPE5.0 library, CellTiter-Glo luminescence, qHTS (AID 1347067; cut-off not given, nearly all actives have AC50 up to about 26 µM;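 further: cells exposed to compound for 48 hours before readout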); settings: JHH-DIPG-1 glioma viability, CellTiter-Glo ATP luminescence
[8] = growth inhibition of DIPG cells – cell-based, MIPE5.0 library, qHTS (AID 1347068; cut-off not given, nearly all actives have IC50 up to about 30 µM;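 on IC50: cells exposed to compound for 48 hours before viability readout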); settings: SU-DIPG-XXV viability
[9] = viability loss with induced miR-34 in A549 – imaging, A549 dox-inducible miR-34, nuclei and caspase counts, primary screen (AID 1347080;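 active means compounds whose cell count with miR-34 switched on is under 0.7 times the count with it off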); settings: A549 miR-34 inducible, Hoechst nuclei count, 48 h
[10] = MELAS cybrid and Rieske KO viability enhancers – cell-based, MELAS cybrids, Rieske KO mouse fibroblasts, CellTiter-Glo, primary screen (AID 1508586;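 active means mean z-score across replicates of 1.96 or higher in either the MELAS or the Rieske mutant cell line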;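 further: z relative to plate mean and SD of compound and empty wells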); settings: low glucose
[11] = drug combination growth inhibition, ovarian cancer – cell-based, oncology-focused library, rucaparib conditional, profiling panel (AID 1508598); settings: patient-derived ovarian cancer cells, CellTiter-Glo viability, 144 h, stronger effect = lower value
[12] = stronger effect = lower value, cell number ratio, induced over uninduced
[13] = measured here: relative caspase fold change +Dox/-Dox
[14] = measured here: total cells with miR-34 induction, stronger effect = lower value
[15] = measured here: total cells without miR-34 induction

CC(C)n1nc(-c2ccc3oc(N)nc3c2)c2c(N)ncnc21
2980: cell count [9, 14]
inactive: fold change [9, 12] 0.877 | viability ([11]; at 0.000305 µM, OCI-C5x cells, with rucaparib 10 µM, 100% = cells with rucaparib alone) 109% | viability ([11]; at 0.000305 µM, OCI-C5x cells, without rucaparib) 109% | viability ([11]; at 0.00122 µM, OCI-C5x cells, with rucaparib 10 µM, 100% = cells with rucaparib alone) 113% | viability ([11]; at 0.00122 µM, OCI-C5x cells, without rucaparib) 121% | viability ([11]; at 0.00488 µM, OCI-C5x cells, with rucaparib 10 µM, 100% = cells with rucaparib alone) 100% | viability ([11]; at 0.00488 µM, OCI-C5x cells, without rucaparib) 123%
-2.58: z-score ([10]; Rieske KO mouse fibroblast survival, CellTiter-Glo 72 h)
0.45: fold change [9, 13]
active: AC50 [1] 9.35 µM | AC50 [2] 8.33 µM | AC50 [3] 3.72 µM | AC50 [4] 1.18 µM | AC50 [5] 0.0661 µM | AC50 [6] 18.7 µM | AC50 [7] 1.18 µM | IC50 [8] 4.17 µM | z-score ([10]; MELAS cybrid survival, CellTiter-Glo 48 h, stronger effect = higher value) 2.73 | viability ([11]; at 0.000305 µM, OCI-P5x cells, with rucaparib 20 µM, 100% = cells with rucaparib alone) 96.2% | viability ([11]; at 0.000305 µM, OCI-P5x cells, without rucaparib) 92.8% | viability ([11]; at 0.00122 µM, OCI-P5x cells, with rucaparib 20 µM, 100% = cells with rucaparib alone) 92.7% | viability ([11]; at 0.00122 µM, OCI-P5x cells, without rucaparib) 90.7% | viability ([11]; at 0.00488 µM, OCI-P5x cells, with rucaparib 20 µM, 100% = cells with rucaparib alone) 80.8% | viability ([11]; at 0.00488 µM, OCI-P5x cells, without rucaparib) 79.2% | viability ([11]; at 0.0195 µM, OCI-C5x cells, with rucaparib 10 µM, 100% = cells with rucaparib alone) 87.5% | viability ([11]; at 0.0195 µM, OCI-C5x cells, without rucaparib) 88.1% | viability ([11]; at 0.0195 µM, OCI-P5x cells, with rucaparib 20 µM, 100% = cells with rucaparib alone) 56.8% | viability ([11]; at 0.0195 µM, OCI-P5x cells, without rucaparib) 52.8% | viability ([11]; at 0.0781 µM, OCI-C5x cells, with rucaparib 10 µM, 100% = cells with rucaparib alone) 70.4% | viability ([11]; at 0.0781 µM, OCI-C5x cells, without rucaparib) 62.2% | viability ([11]; at 0.0781 µM, OCI-P5x cells, with rucaparib 20 µM, 100% = cells with rucaparib alone) 43.5% | viability ([11]; at 0.0781 µM, OCI-P5x cells, without rucaparib) 37.2% | viability ([11]; at 0.313 µM, OCI-C5x cells, with rucaparib 10 µM, 100% = cells with rucaparib alone) 61.9% | viability ([11]; at 0.313 µM, OCI-C5x cells, without rucaparib) 55.6% | viability ([11]; at 0.313 µM, OCI-P5x cells, with rucaparib 20 µM, 100% = cells with rucaparib alone) 36.9% | viability ([11]; at 0.313 µM, OCI-P5x cells, without rucaparib) 26.5% | viability ([11]; at 1.25 µM, OCI-C5x cells, with rucaparib 10 µM, 100% = cells with rucaparib alone) 51.8% | viability ([11]; at 1.25 µM, OCI-C5x cells, without rucaparib) 47.4% | viability ([11]; at 1.25 µM, OCI-P5x cells, with rucaparib 20 µM, 100% = cells with rucaparib alone) 29% | viability ([11]; at 1.25 µM, OCI-P5x cells, without rucaparib) 22.9% | viability ([11]; at 5 µM, OCI-C5x cells, with rucaparib 10 µM, 100% = cells with rucaparib alone) 39% | viability ([11]; at 5 µM, OCI-C5x cells, without rucaparib) 31.9% | viability ([11]; at 5 µM, OCI-P5x cells, with rucaparib 20 µM, 100% = cells with rucaparib alone) 19.5% | viability ([11]; at 5 µM, OCI-P5x cells, without rucaparib) 15.8%
3400: cell count [9, 15]

CCc1ccc(/C=C2/SC(=S)NC2=O)cc1
8940: cell count [9, 14]
inactive: outcome [1] | outcome [2] | outcome [3] | outcome [4] | outcome [5] | outcome [6] | outcome [7] | outcome [8] | fold change [9, 12] 1
1.81: fold change [9, 13]
8930: cell count [9, 15]

Cc1cn([C@@H]2C[C@@H](O)[C@H](CO)O2)c(=O)[nH]c1=O
inactive: outcome [1] | outcome [2] | outcome [3] | outcome [4] | outcome [5] | outcome [6] | outcome [7] | outcome [8]

C[C@@H]1C(=O)O[C@H]2CC34[C@H]5C[C@@H](C(C)(C)C)C36[C@@H](OC(=O)[C@@H]6O)O[C@@]4(C(=O)O5)[C@]21O (some centres undefined)
inactive: outcome [1] | outcome [2] | outcome [3] | outcome [4] | outcome [5] | outcome [6] | outcome [7]

O=C(CC12CC3CC(CC(C3)C1)C2)Nc1cccc2nc(NCCNCCO)ccc12
active: AC50 [1] 14.8 µM | AC50 [2] 20.9 µM | AC50 [3] 10.5 µM
inactive: outcome [4]

CO[C@H]1C(=O)[C@]2(C)[C@@H](OC)C[C@H]3OC[C@@]3(OC(C)=O)[C@H]2[C@H](OC(=O)c2ccccc2)[C@]2(O)C[C@H](OC(=O)[C@H](O)[C@@H](NC(=O)OC(C)(C)C)c3ccccc3)C(C)=C1C2(C)C
inactive: outcome [1] | outcome [2] | outcome [3] | outcome [4] | outcome [6] | outcome [7]
active: AC50 [5] 0.00186 µM
